Assay results as given in PubChem BioAssay.
Values joined by “and” are separate entries in the source; they are usually repeats but may differ in a detail not shown here. Identical values can stand only once. Active and inactive are the calls of the source.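 The calls were made as follows, unless noted: active = compounds whose cell count with miR-34 switched on is under 0.7 times the count with it off; inactive = the rest.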

Experiments:
[1] = sensitizers of A549 cells to miR-34 induction, primary screen, imaging, A549 dox-inducible miR-34, nuclei and caspase counts (AID 1347080); conditions: A549 miR-34 inducible, Hoechst nuclei count, 48 h
[2] = phospholipid biosynthesis inhibitors in animal cells, primary screen, cell-based, LOPAC library, screen 4 (AID 1347384; call rule not given here); conditions: phospholipid biosynthesis inhibition screen, at 10 µM
[3] = survival rescue of mitochondrial mutant cells in low glucose, primary screen, MELAS cybrids, Rieske KO mouse fibroblasts, CellTiter-Glo (AID 1508586;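 active = mean z-score across replicates of 1.96 or higher in either the MELAS or the Rieske mutant cell line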;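 also: z relative to plate mean and SD of compound and empty wells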)
[4] = biological target: NAD(+) hydrolase SARM1 (Homo sapiens) (UniProt Q6SZW1); assay: SARM1 TIR NADase inhibitors, cell lysate, NAD-Glo luminescence (AID 1508614;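 active = compound whose remaining NAD level is above about 45 nM, limit read from the data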;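 also: higher remaining NAD means stronger inhibition of SARM1 NADase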); conditions: SAM-TIR HEK293T lysate NADase, at 1 µM, stronger effect = higher value
Sequence of NAD(+) hydrolase SARM1 (Homo sapiens) (Q6SZW1 whole entry, looked up): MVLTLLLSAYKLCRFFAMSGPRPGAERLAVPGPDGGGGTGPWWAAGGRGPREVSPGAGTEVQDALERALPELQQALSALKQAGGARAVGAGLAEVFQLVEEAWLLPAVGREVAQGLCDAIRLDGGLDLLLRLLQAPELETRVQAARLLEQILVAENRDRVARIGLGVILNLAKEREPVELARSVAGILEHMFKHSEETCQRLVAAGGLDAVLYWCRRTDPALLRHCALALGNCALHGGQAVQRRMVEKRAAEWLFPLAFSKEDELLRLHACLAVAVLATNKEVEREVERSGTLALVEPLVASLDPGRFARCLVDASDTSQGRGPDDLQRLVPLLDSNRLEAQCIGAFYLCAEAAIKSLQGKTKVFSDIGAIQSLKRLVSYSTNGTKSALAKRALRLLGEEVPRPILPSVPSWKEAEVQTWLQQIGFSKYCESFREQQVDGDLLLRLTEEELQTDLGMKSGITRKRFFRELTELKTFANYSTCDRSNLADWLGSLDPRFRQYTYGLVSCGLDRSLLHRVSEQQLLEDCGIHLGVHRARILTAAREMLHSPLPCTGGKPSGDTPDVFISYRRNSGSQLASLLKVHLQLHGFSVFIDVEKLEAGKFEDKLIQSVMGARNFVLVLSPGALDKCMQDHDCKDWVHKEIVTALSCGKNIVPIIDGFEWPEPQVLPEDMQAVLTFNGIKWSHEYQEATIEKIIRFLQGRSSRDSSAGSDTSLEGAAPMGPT

[5] = viability rescue of complex I mutant cybrids, primary screen, cell-based, galactose medium, ATP luminescence (AID 1645843;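 active = z-score of at least 1.8 in each of two replicates, scored against plate mean and spread of sample wells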;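 also: positive z means more ATP and so rescue of galactose-driven cybrid death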); conditions: complex I mutant cybrid cells, 72 h, stronger effect = higher value
[6] = biological target: Mitogen-activated protein kinase 7 (Homo sapiens) (UniProt Q13164); assay: ERK5 transactivation activators in reporter cells, primary screen, cell-based, HTS (AID 1508626;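 active = luciferase signal above three times the same-plate solvent-only control wells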;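 also: luciferase driven by Gal4-ERK5 fusion binding five Gal4 sites before minimal TATA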); conditions: HeLa Gal4-ERK5 transactivation, 18 h, at 5 µM, stronger effect = higher value
Sequence of Mitogen-activated protein kinase 7 (Homo sapiens) (Q13164 whole entry, looked up, the tested form may be a part): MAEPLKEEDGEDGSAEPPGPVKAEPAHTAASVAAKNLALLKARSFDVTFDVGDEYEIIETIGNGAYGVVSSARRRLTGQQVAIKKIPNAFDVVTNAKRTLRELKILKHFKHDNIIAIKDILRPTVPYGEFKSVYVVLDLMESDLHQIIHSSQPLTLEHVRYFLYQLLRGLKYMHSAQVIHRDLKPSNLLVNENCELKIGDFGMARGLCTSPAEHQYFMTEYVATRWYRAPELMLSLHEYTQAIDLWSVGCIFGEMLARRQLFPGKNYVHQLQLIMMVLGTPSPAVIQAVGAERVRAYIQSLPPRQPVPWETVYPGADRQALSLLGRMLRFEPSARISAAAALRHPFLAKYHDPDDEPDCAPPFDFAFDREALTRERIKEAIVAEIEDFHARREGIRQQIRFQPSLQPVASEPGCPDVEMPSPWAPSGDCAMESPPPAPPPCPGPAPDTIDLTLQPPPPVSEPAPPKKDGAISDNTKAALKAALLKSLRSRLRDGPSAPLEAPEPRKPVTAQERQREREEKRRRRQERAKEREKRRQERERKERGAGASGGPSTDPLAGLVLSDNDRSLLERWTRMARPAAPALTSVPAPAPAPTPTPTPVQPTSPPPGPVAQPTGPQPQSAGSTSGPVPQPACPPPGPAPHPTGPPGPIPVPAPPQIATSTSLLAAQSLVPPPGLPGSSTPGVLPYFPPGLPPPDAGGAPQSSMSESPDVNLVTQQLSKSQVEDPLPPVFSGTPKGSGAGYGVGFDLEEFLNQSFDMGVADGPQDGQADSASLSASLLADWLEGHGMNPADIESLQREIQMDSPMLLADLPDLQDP

[7] = stronger effect = lower value, cell number ratio, induced over uninduced
[8] = measured here: relative caspase fold change +Dox/-Dox
[9] = measured here: total cells with miR-34 induction, stronger effect = lower value
[10] = measured here: total cells without miR-34 induction
[11] = MELAS cybrid survival, CellTiter-Glo 48 h, stronger effect = higher value
[12] = Rieske KO mouse fibroblast survival, CellTiter-Glo 72 h

C[C@H](NC(CCc1ccccc1)C(=O)O)C(=O)N1CCC[C@H]1C(=O)O (stereo not given in full)
fold change [1, 7]: 0.987 (inactive) and 0.909 (inactive)
fold change [1, 8]: 0.994 and 1.8
cell count [1, 9]: 9660 and 10200
cell count [1, 10]: 9790 and 11200
outcome [2]: inactive
z-score [3, 11]: -0.542 (inactive)
z-score [3, 12]: -1.35
remaining NAD [4]: 10 nM (inactive)
z-score [5]: 0.7 (inactive) and 0.605 (inactive)

C[N+]1(CCCCC[N+]2(C)CCCC2)CCCC1
fold change [1, 7]: 1.07 (inactive) and 0.91 (inactive)
fold change [1, 8]: 0.597 and 1.28
cell count [1, 9]: 10400 and 8690
cell count [1, 10]: 9650 and 9550
outcome [2]: inactive
z-score [3, 11]: 0.607 (inactive)
z-score [3, 12]: 0.539
luciferase signal [6]: 108 AU (inactive)
z-score [5]: 0.235 (inactive)

NC(Cc1ccc(Cl)cc1)C(=O)O (stereo not given)
fold change [1, 7]: 0.993 (inactive)
fold change [1, 8]: 1.95
cell count [1, 9]: 10900
cell count [1, 10]: 10900
outcome [2]: inactive
remaining NAD [4]: 10 nM (inactive)
z-score [5]: 0.25 (inactive)

C[C@]12C[C@H](O)[C@H]3[C@@H](CCC4=CC(=O)CC[C@@]43C)[C@@H]1CC[C@@H]2C(=O)CO
fold change [1, 7]: 0.955 (inactive) and 0.755 (inactive) and 0.815 (inactive)
fold change [1, 8]: 2.18 and 1.95 and 1.31
cell count [1, 9]: 7560 and 6880 and 7400
cell count [1, 10]: 7920 and 9120 and 9080
outcome [2]: inactive
z-score [3, 11]: 0.478 (inactive) and -0.124 (inactive)
z-score [3, 12]: -0.146 and 0.938
z-score [5]: -0.085 (inactive) and -0.065 (inactive)

Cc1cc(=O)[nH]c(=S)[nH]1
fold change [1, 7]: 0.999 (inactive) and 0.935 (inactive)
fold change [1, 8]: 0.275 and 0.458
cell count [1, 9]: 8050 and 11700
cell count [1, 10]: 8060 and 12500
z-score [3, 11]: 0.105 (inactive)
z-score [3, 12]: -0.199
remaining NAD [4]: 10 nM (inactive)
luciferase signal [6]: 100 AU (inactive)

CCN(CC)CCOC(=O)C(c1ccccc1)C1CCCCC1 (stereo not given)
fold change [1, 7]: 0.896 (inactive)
fold change [1, 8]: 1.16
cell count [1, 9]: 8670
cell count [1, 10]: 9680
z-score [3, 11]: -2.21 (inactive)
z-score [3, 12]: 0.0498
remaining NAD [4]: 10 nM (inactive)
luciferase signal [6]: 52 AU (inactive)

CC[C@]12CCCN3CCc4c(n(c5ccccc45)C(=O)C1)[C@@H]32
fold change [1, 7]: 0.89 (inactive)
fold change [1, 8]: 1.52
cell count [1, 9]: 3350
cell count [1, 10]: 3760
z-score [3, 11]: 1.02 (inactive)
z-score [3, 12]: 0.169

Cc1cccc(C)c1NC(=O)C(C)N (stereo not given)
fold change [1, 7]: 0.975 (inactive) and 0.939 (inactive) and 0.865 (inactive)
fold change [1, 8]: 0.988 and 0.663 and 1.75
cell count [1, 9]: 10300 and 9450 and 9090
cell count [1, 10]: 10600 and 10100 and 10500
outcome [2]: inactive
z-score [3, 11]: 0.748 (inactive)
z-score [3, 12]: 0.421
z-score [5]: 0.04 (inactive) and 0.79 (inactive)

NC/C=C/C(=O)O
fold change [1, 7]: 1.01 (inactive)
fold change [1, 8]: 1.35
cell count [1, 9]: 10300
cell count [1, 10]: 10200
outcome [2]: inactive
luciferase signal [6]: 96 AU (inactive)
z-score [5]: 0.575 (inactive)

CCN(CC)CCNC(=O)c1cc(S(C)(=O)=O)ccc1OC
fold change [1, 7]: 0.998 (inactive) and 0.882 (inactive) and 0.896 (inactive)
fold change [1, 8]: 1.76 and 0.709 and 3.36
cell count [1, 9]: 9610 and 9280 and 12200
cell count [1, 10]: 9630 and 10500 and 13600
outcome [2]: inactive
z-score [3, 11]: 0.496 (inactive)
z-score [3, 12]: -0.0746
remaining NAD [4]: 10 nM (inactive)
luciferase signal [6]: 80 AU (inactive)
z-score [5]: 0.285 (inactive)

Cc1cc(N)c2ccccc2[n+]1CCCCCCCCCC[n+]1c(C)cc(N)c2ccccc21
fold change [1, 7]: 1.04 (inactive) and 0.959 (inactive)
fold change [1, 8]: 1.28 and 1.58
cell count [1, 9]: 1900 and 2180
cell count [1, 10]: 1830 and 2270
outcome [2]: inactive
z-score [3, 11]: -3.39 (inactive)
z-score [3, 12]: -2.46
remaining NAD [4]: 10 nM (inactive)
z-score [5]: -1.04 (inactive)

CCN1CCC[C@H]1CNC(=O)c1c(O)c(Cl)cc(Cl)c1OC
fold change [1, 7]: 1 (inactive) and 0.9 (inactive) and 0.875 (inactive)
fold change [1, 8]: 1.23 and 0.728 and 0.77
cell count [1, 9]: 9930 and 9080 and 9820
cell count [1, 10]: 9900 and 10100 and 11200
outcome [2]: inactive
z-score [3, 11]: -0.782 (inactive) and -0.532 (inactive)
z-score [3, 12]: -0.0598 and -0.803
z-score [5]: 0.525 (inactive) and -0.165 (inactive) and 0.41 (inactive)

O=C(O)c1cc(=O)c2ccccc2o1
fold change [1, 7]: 0.884 (inactive)
fold change [1, 8]: 1.39
cell count [1, 9]: 8030
cell count [1, 10]: 9090
z-score [3, 11]: -0.239 (inactive)
z-score [3, 12]: -0.17
remaining NAD [4]: 10 nM (inactive)
luciferase signal [6]: 52 AU (inactive)

CCCCOc1cc(C(=O)NCCN(CC)CC)c2ccccc2n1
fold change [1, 7]: 0.83 (inactive) and 0.969 (inactive) and 0.813 (inactive)
fold change [1, 8]: 0.865 and 0.646 and 1.83
cell count [1, 9]: 7720 and 7790 and 10400
cell count [1, 10]: 9300 and 8040 and 12800
z-score [3, 11]: -0.328 (inactive) and -0.63 (inactive)
z-score [3, 12]: -0.208 and 0.449
remaining NAD [4]: 10 nM (inactive)
luciferase signal [6]: 40 AU (inactive)

NCCCC(=O)O
fold change [1, 7]: 1.09 (inactive)
fold change [1, 8]: 1.86
cell count [1, 9]: 10000
cell count [1, 10]: 9160
outcome [2]: inactive
remaining NAD [4]: 10 nM (inactive)
luciferase signal [6]: 56 AU (inactive)
z-score [5]: 0.26 (inactive)

CCCCCCCC/C=C\CCCCCCCC(=O)NCc1ccc(O)c(OC)c1
fold change [1, 7]: 1.07 (inactive) and 0.928 (inactive) and 0.945 (inactive)
fold change [1, 8]: 0.981 and 1.03 and 0.614
cell count [1, 9]: 10500 and 5740 and 9140
cell count [1, 10]: 9800 and 6180 and 9670
outcome [2]: inactive
z-score [5]: -1.29 (inactive) and -1.24 (inactive)

CCn1cc(C(=O)O)c(=O)c2cnc(N3CCNCC3)nc21
fold change [1, 7]: 0.922 (inactive)
fold change [1, 8]: 1.25
cell count [1, 9]: 9710
cell count [1, 10]: 10500
z-score [3, 11]: 0.675 (inactive)
z-score [3, 12]: 0.0409
remaining NAD [4]: 10 nM (inactive)
luciferase signal [6]: 56 AU (inactive)
